From PubChem
Sampled rows, rich in hits. Any-hit rate of the full collection: about 17%.
ClpP mod – qHTS Assay for Activators of ClpP; ATP-dependent Clp protease proteolytic subunit (Bacillus subtilis (strain 168)), P80244; purified B. subtilis ClpP, FRET peptide cleavage, 20 min; Potency, µM (highest dose often 57.5 µM); 1.9% of 340,000 active; active means well fitted falling curve with a large enough effect; inconclusive means small, poorly fitted or top-dose-only effect; inactive means no such curve, though single readings can be large or run the other way; further: the source files actives as falling curves though it sought activators and does not explain the sign; nearly all actives have a fitted effect of over 65% in size
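FRET quenching reversal measured ClpP activation: 10 microg/mL B. subtilis ClpP at pH 8 with the FRET-FV decapeptide, read at 430 nm after 320 nm excitation. The 20-min minus 0-min signal was scaled between DMSO/no-enzyme wells and ADEP (5.8 microM final).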
TDP1 block – blocks human tyrosyl-DNA phosphodiesterase 1; Q9NUW8; Potency, µM (titrated, usually from 130 µM), actives largely listed as inhibitors; recombinant TDP1, AlphaScreen DNA substrate cleavage; 0.28% of 350,000 active; AID 485290; further: nearly all actives have a fitted effect of over 40% in size
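Steps: enzyme plus compound, 15 min RT; add biotin/phosphotyrosine-FITC oligonucleotide (15 nM final), react 5 min; add donor/acceptor beads (10 ug/ml final), 10 min; read AlphaScreen. Tdp1 at 1 nM final.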
DT40 TDP1 no CPT – qHTS for Inhibitors of human tyrosyl-DNA phosphodiesterase 1 (TDP1): qHTS in cells in absence of CPT. Potency, µM (doses to about 46.2 µM), actives largely listed as inhibitors. DT40 Tdp1-/- hTDP1 cells, no CPT, ATP luminescence, 48 h. 15% of 420,000 active; further: nearly all actives have a fitted effect of over 55% in size
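Luminescent ATP content (CellTiter-Glo) served as the growth readout. Knockout chicken DT40 cells expressing human TDP1 were exposed to compounds without camptothecin for a minimum 48 hr at 37 °C.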
TDP1 cell CPT – growth inhibition of DT40 Tdp1-/-;hTDP1 cells with camptothecin (screen for TDP1 inhibitors) | chicken DT40 Tdp1-/-;hTDP1 cells + 20 nM CPT, ATP luminescence, 48 h | Potency, µM (top dose mostly 46.2 µM), hits mostly inhibitors | 12% of 420,000 active | AID 686979; further: nearly all actives have a fitted effect of over 55% in size
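Chicken DT40 Tdp1-/- cells stably complemented with human TDP1 were seeded at 400 cells/well in medium containing 20 nM camptothecin, exposed to pin-transferred compounds, and grown at 37 °C for at least 48 hr. Viability was read as ATP luminescence.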
Numbers stand for hits; . = inactive; ? = inconclusive; / = no result given; [ ] = another dose, or the depositor's remark. Unless noted, the call rests on the fitted dose curve; in most records, active means well fitted curve in the direction sought with a large enough effect; inconclusive means small, poorly fitted or top-dose-only effect, or another doubt; inactive means no such curve, though single readings can be large; an effect the other way counts as inactive or inconclusive.

SMILES	ClpP mod	TDP1 block	DT40 TDP1 no CPT	TDP1 cell CPT
COc1ccc(-c2cn(-c3ccc(C)cc3C)c(=O)[nH]2)cc1OC	.	.	?	15µM
COC(=O)[C@@]1(Cc2ccc(F)cc2)[C@H]2c3cc(C(=O)N(C)C)n(CCc4ccc(O)c(O)c4)c3C[C@H]2CN1C(=O)c1ccccc1	/	.	/	/
Cc1ccc2c(=O)cc(C(=O)Nc3sc4c(c3C(=O)NCC3CCCO3)CCC4)oc2c1 (stereo unspecified)	.	.	.	.
Cc1ccc(SCc2cc(=O)[nH]c(Nc3nc(C)c4cccc(C)c4n3)n2)cc1	.	.	16.4µM	?
COc1ccc(OC)c(NC(=O)CCN2CCCC(C)C2)c1 (stereo unspecified)	.	.	.	.
O=C(O)c1ccc(NS(=O)(=O)c2cccc(C(=O)Nc3cccc(C(=O)O)c3)c2)cc1	.	/	.	.
Nc1ccc(CC(N)c2csc(Nc3cc(Oc4ccccc4)ncn3)n2)cc1 (stereo unspecified)	.	/	23.1µM	?
O=C(NCCC1=CCCCC1)c1ccc2c(c1)ncn2-c1cccc(Cl)c1	.	.	14.6µM	16.4µM
CN(C)c1ccc(C(=C2C=CC(=[N+](C)C)C=C2)c2ccc(N(C)C)cc2)cc1	.	.	0.52µM	0.23µM
Cc1cccn2c(=O)c(C(=O)NC(C)c3ccccc3)c(O)nc12 (stereo unspecified)	.	.	?	18µM
COc1ccc(C(=O)NC(=S)NNC(=O)c2ccco2)cc1	/	.	21µM	18µM
COc1ccc(NC(=O)c2cc(-c3ccco3)nc3ccccc23)cn1	.	14µM	21µM	?
O=C(CN1C(=O)CCSc2ccc(S(=O)(=O)N3CCOCC3)cc21)Nc1ccccc1Cl	.	.	.	?
COCCn1c(=S)[nH]c2cc(C(=O)NCC3CCCO3)ccc2c1=O (stereo unspecified)	.	.	.	.
COc1oc(=O)c2cc(N)ccc2c1Cl	/	.	/	/
CCCCc1noc(-c2c(-c3ccccc3Cl)noc2C)n1	.	/	.	.
CN(CC(=O)Nc1cccc(S(=O)(=O)N(C)C)c1)Cc1ccccc1	/	.[0.0935 µM]	?	.
Cc1nn(Cc2ccc([N+](=O)[O-])cc2)c(=O)n1-c1ccccc1Cl	/	.	.	.
O=C(O)c1cccc(Cl)c1Cl	/	.	/	/
Cc1csc(SCC(=O)Nc2cccc3nsnc23)n1	.	.	?	7.3µM
Cc1cc(OCCCCOc2ccc(S(N)(=O)=O)c(C)c2)ccc1S(N)(=O)=O	.	/	?	18.4µM
COc1ccc(-c2sc3cc4c(cc3c2C#Cc2cncn2C)OCO4)cc1	.	.	15µM	26µM
Cc1oc(-c2ccccc2NC(=O)C2CCCO2)nc1CNC(=O)c1cc(Cl)ccc1F (stereo unspecified)	/	/	.	.[9.04 µM]
COc1ccc(O[C@H]2C=C[C@@H](c3ccccc3)O[C@H]2CO/N=C(/C)CCC(=O)OC[C@@H]2O[C@H](C#Cc3ccccc3)C=C[C@@H]2Oc2ccc(C)cc2)cc1	/	.[21 µM]	/	/
Cc1ccc(C(=O)N(Cc2ccco2)Cc2sccc2C)cc1	.	.	23µM	21µM
SMILES	ClpP mod	TDP1 block	DT40 TDP1 no CPT	TDP1 cell CPT
O=S(=O)(c1cccs1)N1CN(Cc2cccs2)c2nc3ccccc3nc21	.	.	16µM	?
CCc1ccc2[nH]c(=O)c(CN(Cc3ccccc3)Cc3nnnn3Cc3ccco3)cc2c1	.	.	16µM	?
Cc1cc(O)c2c(c1)CC1C3CCC4CC(=O)CCC4(C)C3CC(=O)C21C (stereo unspecified)	/	/	12µM	18µM
C=C(c1ccc2ccccc2n1)c1cccs1	.	/	14µM	11µM
Cc1cc(OCCOCCNC(C)C)cc(C)c1Cl	.	/	18µM	18µM
O=C1CCC(CCC(=O)N2CCCC(C(=O)c3cccc(C(F)(F)F)c3)C2)=NN1 (stereo unspecified)	/	.	.	.
O=C1NC[C@@H](CCCCN2C[C@H](Cc3ccc(O)cc3)N(CCC3CCCCC3)C(=O)C2=O)N(CC2CCCCC2)C1=O	.	/	.	.
CC(=O)Nc1ccc(S(=O)(=O)NCCC(=O)N2CCC(Cc3ccccc3)CC2)cc1	11.2µM	.	?	?
COc1ccc(Br)cc1CN1CCCC(C(=O)N2CCCCC2)C1 (stereo unspecified)	.	/	.	.
O=S(=O)(Nc1ccc(Cc2ccncc2)cc1)c1ccc(Cl)c(Cl)c1	.	.	?	?
CCOC(=O)c1nn(-c2ccc(OCC)cc2)c2nc(CC(C)C)c(C#N)c(=O)n12	22.4µM	.	.	.
CCn1cc(-c2cc(C(=O)O)c3ccccc3n2)cn1	/	.	?	9.2µM
O=C(CCc1nc(-c2ccc(F)cc2)no1)Nc1cccc(C(=O)NC2CC2)c1	.	.	16.4µM	?
CC1CCN(C(=O)C2CCCCN2S(=O)(=O)c2cccc([N+](=O)[O-])c2)CC1 (stereo unspecified)	.	.	?	?
Cc1csc(SC(C)c2nc3scc(-c4ccccc4)c3c(=O)[nH]2)n1 (stereo unspecified)	.	.	20.6µM	?
OCCNc1nc(-c2cccnc2)nc2ccccc12	.	.	.	.
Cc1ccccc1Nc1c(-c2cccnc2)nc2ccc(Br)cn12	.	.	?	15µM
CCC(c1ccccc1)C(CC)c1cc(O)c(O)c(O)c1 (stereo unspecified)	/	/	8.2µM	16µM
C#CCOC(=O)CCCC(=O)NCCCCCCCC	.	.	?	.
O=C(OCc1cn([C@@H]2CN(Cc3cccs3)[C@@H](c3ccc(Cl)cc3)C[C@H]2O)nn1)c1ccccc1	.	/	?	?
O=C(Nc1nonc1NC(=O)c1cccs1)c1cccs1	/	.	23µM	26µM
CC[C@@H](C)[C@@H]1CN([C@@H](C)CN2CCC[C@H]2CN2C(N)=NC[C@@H]2Cc2ccccc2)C(=N)N1CCCC1CCCC1	.	.	?	?
COc1cc(NC(=O)Nc2nc(C(N)CCc3ccccc3)cs2)cc(OC)c1OC (stereo unspecified)	.	/	7.3µM	?
COC(=O)C[C@@H]1C[C@H]2c3cc(NS(C)(=O)=O)ccc3O[C@H]2[C@H](CO)O1	.	/	.	.
Cc1cc(C(=O)N2C(C)CCCC2C)no1 (stereo unspecified)	/	.	.	.
COc1ccc(S(=O)(=O)NNc2nc(C)cc(C)n2)cc1Br	.	/	.	.
O=C(NCc1ccco1)C1(S(=O)(=O)c2ccccc2)CC=CC1	.	/	.	?
COCCNC(=O)C1(C)CCCN(Cc2ccc(Oc3ccccc3)cc2)C1 (stereo unspecified)	.	/	21µM	?
COc1ccc2oc(C(=O)N3CCN(C(c4ccccc4)c4ccccc4)CC3)c(C)c2c1	/	.	18µM	?
